The source of these data is ChEMBL document CHEMBL3988442, “University of Dundee, Small-Polar-MMV Screening Library” (2021).

This assay can be described thus: In vitro enzyme assay to detect hydrolysis of chlorophenol red-beta-D-[…] directly proportional to the number of Toxoplasma stably expressing beta-galactosidase. Type of assay: functional, organism-based, Toxoplasma gondii. Also noted: scale not given: in the data most compounds retested in dose-response had high values.

The campaign covered roughly 85,000 compounds. About 440 (0.52%) showed an effect of 50% or more. Shown is part of a subset that was picked to be rich in strong results.

On to `Cc1cccc(NCC2CCN(CCC(N)=O)C2)n1` (stereo not given), for which the “Percent Effect” value (50 µM) is 2.724%. In the case of `C[S+]([O-])c1nncn1Cc1cccc2cccnc12` (stereo not given), where the note is “50 µM”, the “Percent Effect” value worked out at -6.749%. Regarding `Cc1cnccc1NCCNC(=O)[C@H]1CCC[C@H](O)C1`, the “Percent Effect” value (50 µM) is given as -11.82%. On the same count and under the same terms, for `Cc1cccc(OCC(=O)NCC2CCNCC2)c1` the value was -0.8091%; for `O=C(Cn1cc(Br)cn1)Nc1ccc2c(c1)OCCO2`, -0.8097%. Same read-out and setting: in the case of `COc1ccc2cc(C(=O)N(C)C)c(C)nc2c1` it was -8.962%. Consider `O=C(CCn1cccn1)Nc1cncc(Br)c1O`, for which, for the setting “50 µM”, the “Percent Effect” value came to -6.766%.

With `Nc1c[nH]nc1C(=O)NCc1cccc(Cl)c1`, the “Percent Effect” value (50 µM) was 95.75%.

Consider `COc1c(CNCCS(C)(=O)=O)c(C)nn1C`, for which the “Percent Effect” value (50 µM) is 3.832%. Turning to `CSCc1cccc(C(=O)N2CCN(CC(C)O)CC2)c1` (stereo not given), the “Percent Effect” value (10 µM) was -0.6353%. On to `CCS(=O)(=O)N(C)CC(=O)Nc1cc(C)on1`, for which, for the setting “50 µM”, the “Percent Effect” value is -10.63%. Regarding `CC(C)COC1CCN(S(=O)(=O)Cc2cccc(F)c2)CC1`, the “Percent Effect” value (10 µM) is listed as 8.24%. With `CCc1nc(C2CCCN2CC(=O)Nc2nncs2)no1` (stereo not given), the “Percent Effect” value (10 µM) was 2.118%.

Turning to `COc1c(CNC2CCOc3ccccc32)c(C(C)C)nn1C` (stereo not given), the “Percent Effect” value (10 µM) is on record as 0.6462%. Regarding `Nc1ccnn1-c1ccccn1`, the “Percent Effect” value (50 µM) is listed as -4.085%.

With `CC(=O)c1ccc(F)cc1NCC(=O)NC1CC1`, the “Percent Effect” value (50 µM) is listed as 5.192%.

For `COc1c(C)cnc(CNC(=O)NC2CC2)c1C`, the “Percent Effect” value (50 µM) was 8.679%.

`c1cnc(-c2nn3c(CN4CCCCCC4)nnc3s2)cn1`: the “Percent Effect” value (10 µM) stood at 65.52%. The same measure, in the same setting: in the case of `Cc1ccccc1OCCC(=O)OC(C)C(=O)Nc1sccc1C(N)=O` (stereo not given) it was -4.306%; in that of `Cc1cccc(C(=O)N2C[C@@H](OCc3ccncc3)[C@@H]3OCCC[C@@H]32)n1.O=C(O)C(F)(F)F.O=C(O)C(F)(F)F`, -3.452%. In the case of `Cc1cc(C(=O)N2CCN(c3nc4c(C(C)C)cccc4s3)CC2)on1`, the “Percent Effect” value (10 µM) was found to be 83.09%. For the molecule `CC(C)NC(=O)C1CN(C(=O)NCc2ccccc2)CC12CCOCC2` (stereo not given), where the note is “10 µM”, the “Percent Effect” value was -9.471%. Still for that read-out and setting: in the case of `NC(CC1CCCC1)c1ccc(Oc2ccccc2)cc1` (stereo not given) it was 55.94%. Regarding `CCCN1CCC(C(N)=O)CC1`, the “Percent Effect” value (50 µM) is recorded as -22.14%. For `CSCC(=O)N1CCN(Cc2nccn2C)CC1`, the “Percent Effect” value (50 µM) is 0.586%. Consider `O=C(N1CCC(Oc2ccncc2)C1)C1(c2cccc(F)c2)CC1` (stereo not given), for which the “Percent Effect” value (10 µM) is 4.06%. With `CN(CCCC1CCCO1)C(=O)c1cccc(N)n1` (stereo not given), the “Percent Effect” value (50 µM) worked out at 1.142%. On to `O=C(COc1ccccc1)NCCn1ccnc1`, for which, where the note is “50 µM”, the “Percent Effect” value was found to be -5.476%.

`Cc1cc(Br)cc(C(=O)NC2(C(N)=O)CC2)c1`: the “Percent Effect” value (50 µM) is 10.26%. Turning to `COCCn1cc(CNC(=O)NCC(F)F)cn1`, where the note is “50 µM”, the “Percent Effect” value is -9.663%. On the same count and under the same terms, in the case of `CN(C)C1CCN(C(=O)CN(C)S(C)(=O)=O)CC1` it was -9.436%. In the case of `CNc1ncc2c(n1)CN(c1cccc(OC)c1)C2=O`, the “Percent Effect” value (10 µM) came to 69.02%. `CC(O)CN(CCN)C(=O)OC(C)(C)C` (stereo not given): the “Percent Effect” value (50 µM) is -7.411%. As for `Cc1c(S(=O)(=O)N2CCC(N)CC2)cnn1C`, the “Percent Effect” value (50 µM) is recorded as -0.6017%. For the molecule `CSCc1nnc(SCC(=O)NC2(C#N)CCCC2)o1`, under “50 µM”, the “Percent Effect” value is 9.959%. Regarding `Cc1ncc(CN2CCCC2)c2cc(C(=O)c3ccc(Br)cc3)oc12.Cl`, the “Percent Effect” value (10 µM) was 24.27%.

Turning to `Cc1c[nH]nc1C1CCN(C(=O)C2CCOCC2)C1` (stereo not given), the “Percent Effect” value (10 µM) is reported as 9.496%.

For the molecule `O=C1CNC2(CCCCC2)C(=O)N1`, for the setting “50 µM”, the “Percent Effect” value was -1.267%.

In the case of `CS(=O)(=O)N1CCN(C(=O)c2cnn3c2OCCC3)CC1`, the “Percent Effect” value (10 µM) is listed as -9.448%.

As for `COCCCNC(=O)CN(C)c1ccccc1F`, where the note is “50 µM”, the “Percent Effect” value was 2.537%.

For `Cc1cccc(NC(=O)NC2CCN(C)CC2)c1`, the “Percent Effect” value (50 µM) amounted to -9.939%.

`CCCn1ncc(-c2ccnc(NC3CCCc4ccccc43)n2)c1C` (stereo not given): the “Percent Effect” value (10 µM) is 4.434%.

On to `COc1ccc(CN2CCCC2)cc1Oc1ccc2c(c1)CC(CN)O2` (stereo not given), for which the “Percent Effect” value (10 µM) was -15.09%. For `CNCCCOC(C)C`, for the setting “50 µM”, the “Percent Effect” value is on record as -2.494%. Regarding `Cc1cc(NC(=O)C(C)C)n(-c2nc(C)c(C)c(=O)[nH]2)n1`, the “Percent Effect” value (10 µM) was found to be 91.77%. With `CC1Sc2ccc(C(=O)N(C)C)cc2NC1=O` (stereo not given), the “Percent Effect” value (50 µM) was -6.489%. With `CCCC(N)C(=O)N(C)Cc1cccc(N(C)C)c1` (stereo not given), under “50 µM”, the “Percent Effect” value was 89.59%. In the case of `c1csc(N2CCN(c3ncnc4sccc34)CC2)n1`, the “Percent Effect” value (10 µM) is 15.87%. For `Cc1ccc(CNC(=O)N2Cc3ccccc3C2)cn1`, for the setting “50 µM”, the “Percent Effect” value amounted to -21.35%. `CC(C)(C)c1cn2c(n1)C(CNCc1cnn3ccccc13)CCC2` (stereo not given): the “Percent Effect” value (10 µM) is 84.08%. As to `NS(=O)(=O)CCNC(=O)c1ccc(-c2cccs2)s1`, the “Percent Effect” value (50 µM) was found to be 1.485%. Regarding `N#Cc1c(Cl)nsc1NCC1(c2ccccc2)CCC1`, the “Percent Effect” value (10 µM) was 79.2%.

As to `Cc1nn(C)c2nc(-c3ccccn3)nc(NCCCOC(C)C)c12`, for the setting “10 µM”, the “Percent Effect” value amounted to -3.21%. Regarding `OC1CCN(c2ccnc(NCCc3ccccc3Cl)n2)C1` (stereo not given), the “Percent Effect” value (10 µM) turned out to be 73.82%. The same measure, in the same setting: in the case of `Cc1nn(C)c2c(N3CCC(C)CC3)nc(C3CC3)nc12` it was 6.306%. Consider `O=S(=O)(NCC1(O)CCOc2ccccc21)c1ccc(Br)s1` (stereo not given), for which the “Percent Effect” value (10 µM) is given as 53.2%. Take `CC(=O)NCCCc1nc2ccccc2n1C`: the “Percent Effect” value (50 µM) was -0.2926%. For `COc1cc2cc(C(=O)NCC(=O)O)n(C)c2c(OC)c1OC`, the “Percent Effect” value (10 µM) stood at 74.68%. Consider `Cn1cc(N)c(C(F)(F)F)n1`, for which the “Percent Effect” value (50 µM) is on record as -8.221%.

`N#Cc1cccnc1NCC1COc2ccccc2O1` (stereo not given): the “Percent Effect” value (50 µM) is -5.408%. On to `Cc1ccc(CN(CCO)C(=O)c2cscn2)cc1`, for which the “Percent Effect” value (50 µM) is given as -0.4723%. Regarding `Cc1cc(NC(=O)c2ccc(S(C)(=O)=O)cc2)no1`, the “Percent Effect” value (50 µM) is reported as 1.537%. As to `CS(=O)(=O)N1CCOCC2(CCN(c3ccccn3)C2)C1.O=C(O)C(F)(F)F` (stereo not given), the “Percent Effect” value (10 µM) turned out to be 93.48%.

Regarding `CCn1nc(C)c2nc(C)nc(NCCc3ccccc3)c21`, the “Percent Effect” value (10 µM) is reported as 19.6%. Consider `NCC(c1ccccc1)N1CCc2sccc2C1` (stereo not given), for which the “Percent Effect” value (10 µM) is reported as -0.2514%. Still for that read-out and setting: for `Cl.NC(CC1CCCC1)c1ccccc1` (stereo not given) the value was -47.66%.

`Cc1c(C(=O)N2CCCN(S(C)(=O)=O)CC2)cnn1C`: the “Percent Effect” value (10 µM) is recorded as -3.056%. With `OC1CCN(c2ccnc(NCCN3CCc4ccccc4C3)n2)C1` (stereo not given), under “10 µM”, the “Percent Effect” value is recorded as -7.659%. In the case of `O=C(c1cnc(-c2cccnc2)nc1)N1CCSCC1`, under “10 µM”, the “Percent Effect” value is on record as 1.887%. For `CN1C(=O)c2cccn2CC1CNC(=O)c1ccco1` (stereo not given), the “Percent Effect” value (50 µM) is recorded as 46.69%. Take `CN(CCN1CCCC1=O)C(=O)c1ncccc1Br`: under “50 µM”, the “Percent Effect” value is recorded as -6.361%. Consider `CN(C)c1cc(CNC(=O)c2ccncc2)ccn1`, for which the “Percent Effect” value (50 µM) came to -1.688%. On to `OC1CCN(c2ccnc(NCCc3ccccc3Cl)n2)CC1`, for which the “Percent Effect” value (10 µM) is -8.745%.

With `CCN(Cc1ccncc1)c1cc(C2CCNCC2)nc(C)n1`, the “Percent Effect” value (10 µM) is listed as 30.82%. The same measure, in the same setting: for `CCCn1ncc(-c2ccnc(N[C@@H]3C[C@@H]4CC[C@H]3C4)n2)c1C` the value was 55.29%.
